Assay results published in article PMC4336329 (PLoS ONE, 2015).
In all, about 310,000 compounds went through this assay and about 14,000 (4.5%) showed an effect of 50% or more. Effects have a minus sign here. The sample holds strong results, similar compounds and a random draw of the others, so the mix is not that of the screen.

target: human ether-à-go-go-related gene (hERG) potassium channel (human, UniProt Q12809); experiment: primary screen, population patch clamp on CHO cells stably expressing hERG; higher = less effect of the substance
Sequence (Q12809 whole entry, looked up): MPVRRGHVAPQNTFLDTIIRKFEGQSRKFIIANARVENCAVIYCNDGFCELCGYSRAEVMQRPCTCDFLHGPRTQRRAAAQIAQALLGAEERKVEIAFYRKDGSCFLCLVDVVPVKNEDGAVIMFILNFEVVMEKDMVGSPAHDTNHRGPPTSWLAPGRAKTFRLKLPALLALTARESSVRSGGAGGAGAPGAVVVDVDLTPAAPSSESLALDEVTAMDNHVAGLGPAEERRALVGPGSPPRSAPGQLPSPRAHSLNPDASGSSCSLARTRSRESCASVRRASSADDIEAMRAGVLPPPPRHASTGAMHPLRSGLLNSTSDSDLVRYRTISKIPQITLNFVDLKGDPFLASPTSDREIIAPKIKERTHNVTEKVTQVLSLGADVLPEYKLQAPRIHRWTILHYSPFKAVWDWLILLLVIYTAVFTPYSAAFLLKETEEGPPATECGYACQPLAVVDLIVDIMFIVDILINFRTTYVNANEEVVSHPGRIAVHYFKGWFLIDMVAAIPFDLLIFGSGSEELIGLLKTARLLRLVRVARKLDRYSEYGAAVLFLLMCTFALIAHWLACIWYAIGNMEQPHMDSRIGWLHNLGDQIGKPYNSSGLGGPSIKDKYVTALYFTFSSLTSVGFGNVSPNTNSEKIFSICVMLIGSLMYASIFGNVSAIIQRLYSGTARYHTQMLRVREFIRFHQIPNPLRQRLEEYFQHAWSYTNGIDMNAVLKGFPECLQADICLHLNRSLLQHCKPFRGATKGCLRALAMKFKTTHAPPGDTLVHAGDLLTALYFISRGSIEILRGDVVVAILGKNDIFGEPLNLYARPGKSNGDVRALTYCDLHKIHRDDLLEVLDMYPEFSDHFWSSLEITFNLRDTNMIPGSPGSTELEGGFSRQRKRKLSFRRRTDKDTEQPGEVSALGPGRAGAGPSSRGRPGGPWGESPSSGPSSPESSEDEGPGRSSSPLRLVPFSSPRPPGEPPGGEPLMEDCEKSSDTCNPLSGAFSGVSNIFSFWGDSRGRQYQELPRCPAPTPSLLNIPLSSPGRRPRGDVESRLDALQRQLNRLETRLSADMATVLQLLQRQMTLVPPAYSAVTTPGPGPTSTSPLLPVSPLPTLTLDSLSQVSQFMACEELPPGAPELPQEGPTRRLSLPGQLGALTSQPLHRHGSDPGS
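Also: peak tail current of the secondary pulse compared with the same well before compound.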

Structure (SMILES) | hERG current change (%, negative = inhibition) at 10uM [%]
CC[n+]1c(/C=C/C=C/N(C(C)=O)c2ccccc2)sc2ccccc21.[I-] | -69.8
NC(=O)C1CCN(CCC(=O)Nc2cccc(Cl)c2)CC1 | 0.151
CCCCNC(=O)N1CCCN(c2ccc(C#N)cn2)CC1 | -49.8
COc1ccc(CN2CCN(C(=O)c3cccs3)CC2)cc1.O=C(O)C(=O)O | -7.86
COc1cccc(-n2nnnc2SCC(=O)NCCc2ccccc2)c1 | -20.8
CCn1ccnc1CN1CCC(n2nccc2NC(=O)c2ccccc2OC)CC1 | -69.9
Cc1[nH]c2ccccc2c1C(c1ccncc1)N1CCN(c2ccccn2)CC1 (centres unmarked) | 8.61
Cc1sc2nc(SCc3nc4ccccc4[nH]3)n(Cc3ccco3)c(=O)c2c1C | -9.15
COC(=O)c1ccc(CN2CCN(Cc3ccc(F)cc3)C(CCO)C2)cc1 (centres unmarked) | 10.1
CN(C)S(=O)(=O)c1ccc2c(c1)Cc1cc(S(=O)(=O)N(C)C)ccc1-2 | 20.1
CCOc1ccc(CNC(=S)NCc2ccc(OCC)cc2)cc1 | 15.2
Cc1nc2cc(-c3ccc(Cl)cc3)nn2c(C)c1CCC(=O)NCc1ccco1 | -41.9
CN(C)CCOc1cc(Cl)cc(Cl)c1 | 7.27
Cc1csc(NC(=O)CSc2ccc(-c3ccccc3)nn2)n1 | -66.9
CC1CCCN(C(=O)C2CCN(c3nc(-c4ccccc4)nc4c3CCC4)CC2)C1 (centres unmarked) | -55.1
O=c1c2ccccc2oc2ccc(-c3ccc4[nH]ccc4c3)cc12 | -2.53
CC(C)C[C@@H]1NC(=O)[C@H](CO)NC(=O)c2cc([N+](=O)[O-])cc(I)c2OCC[C@@H](C(N)=O)NC1=O | 2.3
Nc1c(Cl)cc(C2=NCCn3c2c2ccc(C(F)(F)F)cc2[n+]3[O-])cc1Cl | -26.1
CNC(=O)COC(=O)c1cc(-c2ccccc2)nn1-c1ccccc1 | -5.35
COCCN(C(=O)CNC(=O)c1ccco1)C(C(=O)NC1CCCCC1)c1cccnc1 (centres unmarked) | 20.1
CCn1c(SCC(=O)Nc2ccc(C)cc2)nc2nc3c(cc2c1=O)COC(C)(C)C3 | -81.8
Cc1ccsc1-c1nc(CN(C)C(C2CC2)C2CC2)c(C)o1 | -76

Structure (SMILES) | hERG current change (%, negative = inhibition) at 10uM [%]
Cc1ccccc1N1CCN(C2CCCN(C(=O)CCN3CCCO3)C2)CC1 (centres unmarked) | -0.397
Cc1c(CC(=O)N[C@H](C(=O)O)C(C)C)c(=O)oc2cc3c(cc12)CCC(C)(C)O3 | 23.1
OCCCNC(=S)Nc1ccc(Oc2ccccc2)cc1 | 1.06
CCOc1c2ccc(C(=O)NCCCCc3ccccc3)cc2nn1C | -14.5
CCCC(=O)N1CCC(Cc2ccccc2)CC1 | 9.83
COc1ccc(-n2c(=O)n(Cc3ccccc3)c(=O)c3[nH]cnc32)cc1 | -17.1
COc1cccc(C(=O)Nc2ccc(-n3nncc3C(C)(C)C)cc2)c1 | -60.5
O=C(N/N=C/c1ccc(Br)o1)/C(=C/c1ccc([N+](=O)[O-])cc1)NC(=O)c1ccccc1 | -60.1
Cc1ccc(C)c(SCC(=O)NNC(=O)c2ccccc2)c1 | 9.78
O=C(CN1CCN(Cc2ccccc2)CC1)N/N=C\C=C/c1ccco1 | -26.9
Cc1nc2ccccc2c2oc(C(=O)NCCCN3CCCC(C)C3)cc12 (centres unmarked) | -19
Cc1[nH]n(-c2ccccc2)c(=O)c1/C=N/NC(=O)c1cccc(F)c1 | 20.1
O=C(NCC1CC1)c1ccccc1Cl | 11.6
CC(c1ccco1)N(C(=O)c1cccc(S(=O)(=O)N(C)C)c1)c1ccccn1 (centres unmarked) | 16
O=C1c2ccccc2C(=O)N1CSc1nnnn1-c1ccccc1 | -3.73
Cc1ccc(C(=O)NCc2n[nH]c(=S)n2-c2ccccc2)cc1[N+](=O)[O-] | 7.76
Cc1ccc(-n2c(O)c(C=NCc3ccccn3)c3ccccc3c2=O)cc1C | -11.5
CCOC(=O)N1CCN(c2nc(-c3cccc(OC)c3)cc(C(F)(F)F)n2)CC1 | 6.67
CCN(CC)C(=O)c1cccc(-c2ccc(OC)cc2)c1 | -17
CCOC(=O)C(Sc1nnc2c3ccccc3n(CC)c2n1)C(=O)OCC | -28.7
COc1ccc(N2CCN(C(=O)C(=O)c3cn(CC(=O)N4CCOCC4)c4ccccc34)CC2)cc1 | 2.05
Cc1cc(C)c2c(CN3CCN(C/C=C/c4ccccc4)CC3)cc(=O)oc2c1 | -76.9

Structure (SMILES) | hERG current change (%, negative = inhibition) at 10uM [%]
Cc1ccccc1C1NS(=O)(=O)N=C1N (centres unmarked) | 23.3
Cc1ccc(Nc2c(-c3ccco3)nc3ccccn23)cc1 | 2.78
Cc1ccc(C2(C(F)(F)F)N=C3Sc4cc(C)cc(C)c4N3C(=O)N2)cc1 (centres unmarked) | -4.05
CCOC(=O)C1=CN(c2cccc(F)c2)C=C(C(=O)OCC)C1c1cc(OC)c(O)c([N+](=O)[O-])c1 | -3.91
CCc1ccc(N2CCN(C(=O)c3ccc4c(c3)OCO4)CC2)cc1 | -50.3
Cc1ccc(NC(=O)C(C)SCc2nc3sc(C)c(C)c3c(=O)[nH]2)nc1 (centres unmarked) | -10.7
Cc1ccccc1N1CCN(C2CCCN(C(=O)CCC(=O)N(C)C)C2)CC1 (centres unmarked) | 9.34
Cc1cccc(NC(=S)NCCN(C2CCCCC2)C2CCCC2)c1 | -70.3
Cc1ccc2cc(C)c3nnc(SCC(=O)c4cccs4)n3c2c1C | -23.1
O=C(NCCc1ccco1)C(=O)NCC1CCCN1S(=O)(=O)c1ccccc1 (centres unmarked) | -33.5
O=C(N=C1c2ccccc2CN1c1ccccc1)c1cccc([N+](=O)[O-])c1 | -1.72
O=C(Nc1ccc(S(=O)(=O)N2CCCC2)cc1)c1ccc(Br)o1 | 14.8
CN(C)c1ccc(NC(=O)CN2CCN(CC(=O)Nc3ccc(F)cc3)CC2)cc1 | -77.1
CS(=O)(=O)N1N=C(c2ccc3nccnc3c2)CC1c1ccccc1 (centres unmarked) | -7.62
Cn1cnc(S(=O)(=O)N2CCN(C(c3ccc(F)cc3)c3ccc(F)cc3)CC2)c1 | -7.05
CCOC(=O)c1c(NC(=O)CN(C)C)sc(C(=O)N(CC)CC)c1C.O=C(O)C(=O)O | -17.6
Clc1ccc(-c2nc3nc4ccccc4nc3n2Cc2ccco2)cc1 | -12.3
COc1ccccc1-n1c(O)c(C=NCc2ccccn2)c2ccccc2c1=O | -8.58
O=C(c1ccccc1)N1CCN(C(=O)c2ccc(OC(F)(F)F)cc2)CC1 | -62.8
CCC(Oc1ccccc1)C(=O)Nc1ccccc1N1CCCCC1 (centres unmarked) | 5.6
C[n+]1c2n(c3ccccc31)N=C(c1ccc(Br)cc1)CS2.[Br-] | -69.5
CC1c2cccn2CCN1S(=O)(=O)c1ccc(F)cc1 (centres unmarked) | -52.3

Structure (SMILES) | hERG current change (%, negative = inhibition) at 10uM [%]
CCc1nn(CCCC(=O)NCc2ccc(C)cc2)c(=O)c2cc3occc3n12 | -8.1
C=CCCC(=O)NC1CC(C)(C)Cc2c1cnn2-c1ccc(OC)cc1 (centres unmarked) | -46
Cc1ccccc1NC(=O)c1oc(=O)c2ccccc2c1-c1ccccc1 | -1.57
O=C(CN1CCOCC1)Nc1cccc(C(=O)Nc2cccc(C(F)(F)F)c2)c1 | -40.1
CC(=O)Nc1ccc(S(=O)(=O)CCC(=O)O)cc1 | 17.5
Cc1c(CCOC(=O)c2cc([N+](=O)[O-])cc([N+](=O)[O-])c2)sc[n+]1CC(=O)c1ccccc1.[Cl-] | 5.96
CC1(C)Cc2c(sc(NC(=O)c3ccc(S(=O)(=O)N4CCCC4)cc3)c2C#N)C(C)(C)N1 | -8.79
CN(CC(=O)Nc1cc(S(=O)(=O)N2CCCC2)ccc1Cl)Cc1cccs1 | -16
O=C(COc1ccc([N+](=O)[O-])cc1)Nc1ccc(N2CCCC2)cc1 | 12.1
CCOC(=O)c1c(C)[nH]c(C)c1S(=O)(=O)N(C)CC(=O)Nc1ccccc1C | 14.4
O=C(Nc1cc(C(F)(F)F)ccc1N1CCOCC1)c1cnccn1 | -2.15
CCN1CCN(c2ccc(S(=O)(=O)N3CCCCC3)cc2NC(=O)c2ccc(C)o2)CC1 | -75.7
Cc1oc(-c2cccc(Cl)c2)nc1CN1CCCC(C(=O)NCc2ccco2)C1 (centres unmarked) | -73
O=[N+]([O-])c1ccccc1S(=O)(=O)N1CCN(Cc2ccccc2)CC1 | -34.6
COc1ccc(CNC(=O)C[C@H]2C(=O)N(Cc3ccccc3)C[C@@H]2Cc2ccccc2)cc1 | 2.76
Cl.O=C(CN1CCC(NC(=O)c2ccccc2Cl)CC1)NCc1ccco1 | -2.98
CC(C)(C)c1ccccc1OCCN1CCCC1 | -24.1
O=C1c2ccccc2S(=O)(=O)N1CC(O)Cn1c2ccccc2c2ccccc21 (centres unmarked) | 3.03
COC(=O)C1=C(C(=O)OC)[N+]2=C3N(C(=O)NC2(C)C)[C@H](CO)C[C@@]32c3ccccc3N(Cc3ccccc3)[C@@H]12 | -11.2
O=C(NC1CCCCCC1)C1CCN(S(=O)(=O)c2ccc(F)cc2)CC1 | 0.579
